PubChem BioAssay AID1956 (SRMLSC, 2009)
Hit rate of the full screen: of about 220,000 compounds, about 10 (0.005%) were called active. Cut-off read from the data, not from the text of the source: active = maximum fold increase above about 1.5; inconclusive = no clear call, values can overlap the other calls; inactive = below that; tested in PC3 cells. A selection follows.

Assay: enhancers of HSV replication in host cells, fold increase, host cell viability (AID 1956)
Conditions: HSV replication augmentation in cells; fold increase: measured here: primary screen fold increase 10 uM, at 10 µM, stronger effect = higher value; maximum fold increase: at 0.098 µM, stronger effect = higher value; viability: measured here: host cell viability series, at 25 µM, stronger effect = lower value
For `COc1ccc(C#Cc2c(-c3ccc(OC)cc3)oc3ccc(-c4ccc5c(c4)OCO5)cc23)cc1`, the fold increase was 0.99 and the outcome was “inactive”.
For `Cc1nc(-c2ccccc2)sc1C1(C)CC(c2cccnc2)=NO1` (configuration not stated), the fold increase was 0.85 and the outcome was “inactive”.
With `COC(=O)c1sccc1NN1C(=O)c2ccccc2C1=O` the fold increase was 1.18 and the outcome was “inactive”.
For `COCCN1C2=C(COC(C)(C)C2)C(=S)NC1c1ccccc1` (configuration not stated), the fold increase was 0.95 and the outcome was “inactive”.
In the case of `O=C1N[C@@H](Cc2ccccc2)C(=O)N2[C@@H]3N(S(=O)(=O)c4ccc(F)cc4)c4ccccc4[C@]3(Br)C[C@@H]12`, the fold increase is reported as 0.86 and the outcome is reported as “inactive”.
In the case of `CCOC(=O)C[C@H]1c2ccc(C(F)(F)F)cc2S(=O)(=O)N1c1ccccc1`, the fold increase is reported as 0.88 and the outcome is reported as “inactive”.
With `Cc1ccc(S(=O)(=O)N(C)C)cc1NC(=O)c1n[nH]c(=O)c2ccccc12` the fold increase was 0.73 and the outcome was “inactive”.
In the case of `O=C(NCc1ccccc1)c1ccc(S(=O)(=O)Nc2cccc(C(F)(F)F)c2)cc1`, the fold increase is reported as 0.83 and the outcome is reported as “inactive”.
For `O=C1CC(Cc2ccc(Cl)cc2)C(=O)N1c1cc(Cl)ccn1` (configuration not stated), the fold increase was 1.23 and the outcome was “inactive”.
For `O=C(O)C(F)(F)C(NCc1ccccc1)c1ccccc1` (configuration not stated), the fold increase was 0.84 and the outcome was “inactive”.
In the case of `CCN(CC)CCNCC(=O)Nc1ccc(Oc2ccccc2)cc1`, the fold increase is reported as 0.94 and the outcome is reported as “inactive”.
In the case of `NS(=O)(=O)c1ccc(NC2=CC(c3ccc(F)cc3)N(c3ccc(S(N)(=O)=O)cc3)C2=O)cc1` (configuration not stated), the fold increase is reported as 1.05 and the outcome is reported as “inactive”.
With `CC(C)(C)c1ccc(/C=C2\Oc3c(ccc(O)c3CN3CCN(CCO)CC3)C2=O)cc1` the fold increase was 1.25 and the outcome was “inactive”.
For `COc1ccc(CNC(=O)C2CC(c3ccc(C(F)(F)F)cc3)=NO2)cc1` (configuration not stated), the fold increase was 0.93 and the outcome was “inactive”.
For `CCN(CC)c1ccc(NC(=O)C2CCC(CNc3c(N4CCCC4)c(=O)c3=O)CC2)c(C)c1` (configuration not stated), the fold increase was 1 and the outcome was “inactive”.
For `COc1ccc(CCN2C(=O)N(c3ccc(OC)cc3)C(=O)C2CC(=O)Nc2ccc(OC)cc2)cc1` (configuration not stated), the fold increase was 0.88 and the outcome was “inactive”.
With `COC(=O)c1ccc(C(NC(=O)OCc2ccccc2)/C(F)=C/[C@@H](C)C(=O)O)cc1` (some centres not stated) the fold increase was 0.86 and the outcome was “inactive”.
For `COC(=O)c1c(C)cc(O)c(C)c1O`, the fold increase was 0.79 and the outcome was “inactive”.
With `O=C1CC2(CCCC2)Oc2ccc(Cl)cc21` the fold increase was 0.69 and the outcome was “inactive”.
In the case of `CC(C)Oc1ccc(CCC(=O)NNC(=S)NCc2ccccc2)cc1`, the fold increase is reported as 1.13 and the outcome is reported as “inactive”.
In the case of `CC(=O)N[C@H]1[C@H]([C@H](O)[C@H](O)CO)OC(C(=O)O)=C[C@@H]1O`, the fold increase is reported as 0.87 and the outcome is reported as “inactive”.
With `CC(CO)(CO)NC(=O)c1ccc(=O)[nH]n1` the fold increase was 0.94 and the outcome was “inactive”.
For `COC(C[C@@H](O)C[C@H](O)[C@H](C)OCc1ccccc1)OC`, the fold increase was 0.91 and the outcome was “inactive”.
For `COC(C[C@@H]1O[C@@H]1C(=O)[C@@H](C)OCc1ccccc1)OC`, the fold increase was 0.81 and the outcome was “inactive”.
With `COc1ccc(NC(=O)CSc2ncnc3[nH]ncc23)cc1` the fold increase was 1.02 and the outcome was “inactive”.
With `CCOC(=O)c1ccc(NC(=O)c2c(NCc3ccccc3)[nH]c(=O)[nH]c2=O)cc1` the fold increase was 0.87 and the outcome was “inactive”.
With `O=C(NC(=O)N1CCSCC1)c1c(Cl)cccc1Cl` the fold increase was 1 and the outcome was “inactive”.
In the case of `CNC(C)C#Cc1ccc2sc3cc(OC)c(OC)cc3c(=O)c2c1` (configuration not stated), the fold increase is reported as 0.67 and the outcome is reported as “inactive”.
In the case of `O=C(O)/C=C/c1ccc2c(c1)OCCO2`, the fold increase is reported as 0.95 and the outcome is reported as “inactive”.
With `C[C@H](NC(=O)c1nc[nH]c1C(=O)N[C@@H](C)C(=O)OC(C)(C)C)C(=O)OC(C)(C)C` the fold increase was 0.88 and the outcome was “inactive”.
With `CNC(=S)NNC(=O)c1ccc(N(C)C)cc1` the fold increase was 1.02 and the outcome was “inactive”.
With `COc1ccc(CNC(=O)[C@@H]2CC=C[C@@H]3CCN(C4CC4)C(=O)[C@@H]32)cc1` the fold increase was 0.88 and the outcome was “inactive”.
With `CN=C1C=C/C(=N/N=c2\ccn(O)cc2C)C=C1C` the fold increase was 1.05 and the outcome was “inactive”.
With `Cc1ccccc1Nc1c(-c2ccccc2)nc2ncccn12` the fold increase was 1.06 and the outcome was “inactive”.
For `O=C1CCCC(O)=C1N=Nc1ccc(S(=O)(=O)N2CCOCC2)cc1`, the fold increase was 0.97 and the outcome was “inactive”.
For `COC(C[C@@H]1O[C@@H]1C(=O)[C@H](C)OCc1ccccc1)OC`, the fold increase was 0.81 and the outcome was “inactive”.
For `O=c1[nH]c(CSc2ccccc2)nc2c1oc1ccccc12`, the fold increase was 1.16 and the outcome was “inactive”.
For `CCOC(=O)C1=NN(c2ccc(Cl)cc2)/C(=C/C2=NCCc3cc(OC)c(OC)cc32)S1`, the fold increase was 1.18 and the outcome was “inactive”.
In the case of `CCn1c2ccccc2c2cc(NC(=O)Nc3ccc([N+](=O)[O-])cc3C)ccc21`, the fold increase is reported as 0.73 and the outcome is reported as “inactive”.
For `Cc1ccc(NC(=O)c2nc[nH]c2C(=O)N[C@@H](CCCCNC(=O)OC(C)(C)C)C(=O)OC(C)(C)C)cc1`, the fold increase was 0.74 and the outcome was “inactive”.
For `C/C=C/C(=O)Nc1ccc(N2CCN(c3ccc(C(F)(F)F)cn3)CC2)nc1`, the fold increase was 0.88 and the outcome was “inactive”.
In the case of `CCC(=O)Nc1cccc(C2=NOC3(C2)C[C@@H](C(N)=O)N(C(=O)c2cc([N+](=O)[O-])cc([N+](=O)[O-])c2C)C3)c1` (some centres not stated), the fold increase is reported as 1.3 and the outcome is reported as “inactive”.
For `CCCC[C@@H]1CN=C(N)N1CCCC`, the fold increase was 1.05 and the outcome was “inactive”.
In the case of `COC(C/C=C/C(=O)[C@@H](C)OCc1ccccc1)OC`, the fold increase is reported as 0.77 and the outcome is reported as “inactive”.
In the case of `Cn1ccnc1-c1nnn(-c2ccc(F)cc2)n1`, the fold increase is reported as 1.06 and the outcome is reported as “inactive”.
With `CCOC(=O)c1cccc(NC(=O)c2ccc(F)cc2F)c1` the fold increase was 0.77 and the outcome was “inactive”.
In the case of `O=C(N/N=C/c1ccccn1)c1cccnc1`, the fold increase is reported as 1.05 and the outcome is reported as “inactive”.
For `COC(=O)C1=C[C@@H](C(=O)OC)[C@@H]2C3=C(C(=O)[C@]2(C)NC(=O)c2ccccc2)[C@H](C)n2c(=O)n(C)c(=O)n2[C@@H]3C1`, the fold increase was 0.77 and the outcome was “inactive”.
With `C#CCOCCOCCOCCNc1nc(N2CCN(C(=O)C([C@@H](C)CC)n3cc(C(N)COC(=O)C(F)(F)F)nn3)CC2)nc(N2CCN(C(=O)[C@H](CCCCN)n3cc(C(N)CC(C)C)nn3)CC2)n1` (some centres not stated) the fold increase was 0.79 and the outcome was “inactive”.
In the case of `C=C(C)COc1ccc(-c2nc(N)ncc2-c2ccccc2OC)c(O)c1`, the fold increase is reported as 0.94 and the outcome is reported as “inactive”.
For `COCCN(C(=S)Nc1cccc(Cl)c1C)C(C)c1ccco1` (configuration not stated), the fold increase was 1.01 and the outcome was “inactive”.
For `Cc1cccc(Nc2nc(NCCO)nc(N3CCCC3)n2)c1`, the fold increase was 0.73 and the outcome was “inactive”.
For `Cc1nnc(Nc2ccccc2F)s1`, the fold increase was 0.86 and the outcome was “inactive”.
In the case of `CC1(C)C2CC[C@]3(C)C(CC=C4[C@@H]5C[C@@](C)(CO)CC[C@]5(C(=O)O)CC[C@]43C)[C@@]2(C)CC[C@@H]1O` (some centres not stated), the fold increase is reported as 1.01 and the outcome is reported as “inactive”.
For `C=C(C)CNC(=S)Nc1ccc(S(=O)(=O)Nc2cnc3ccccc3n2)cc1`, the fold increase was 0.94 and the outcome was “inactive”.
With `CCOC(=O)c1nnn2c1nc(N1CCN(c3ccccc3)CC1)c1ccccc12` the fold increase was 1.01 and the outcome was “inactive”.
For `CC1=C(N2CCN(c3ncccn3)CC2)CCC1=O`, the fold increase was 1.12 and the outcome was “inactive”.
In the case of `N#CCc1c(C#N)c(N)nc(N2CCCC2)c1C#N`, the fold increase is reported as 0.85 and the outcome is reported as “inactive”.
In the case of `COc1ccc(-c2nc3c(s2)CCc2onc(-c4ccc(Br)cc4)c2-3)cc1`, the fold increase is reported as 0.69 and the outcome is reported as “inactive”.
For `C=CCSC(CC)(CC)C(N)=O`, the fold increase was 1.35, the maximum fold increase was 1.19 (inactive) and the viability was 104%.
In the case of `COCOc1cc(O)c(C(=O)/C=C/c2ccc(OCOC)c(OCOC)c2)c(OCOC)c1`, the fold increase is reported as 0.92 and the outcome is reported as “inactive”.
With `O=C(NC1CCN(Cc2ccccc2)CC1)c1ccc(Oc2cc(Cl)cc(Cl)c2)o1` the fold increase was 0.88 and the outcome was “inactive”.
In the case of `CN(C)/C=C(/C(=O)c1ccc(Cl)c(Cl)c1)c1nnnn1-c1ccccc1`, the fold increase is reported as 1.22 and the outcome is reported as “inactive”.
With `COc1ccc2nc(NC(=O)NC3CCCCC3)sc2c1` the fold increase was 0.94 and the outcome was “inactive”.
For `C=CCOC(=O)C1=C[C@H](c2ccc(Br)cc2)C[C@H](OCCCCO)O1`, the fold increase was 0.91 and the outcome was “inactive”.
With `O=C(CCl)Nc1ccc(Sc2ccc(NC(=O)CCl)cc2)cc1` the fold increase was 0.77 and the outcome was “inactive”.
In the case of `CC(C)c1ccc(NC(=S)NC2CC3C=CC2C3)cc1` (configuration not stated), the fold increase is reported as 0.94 and the outcome is reported as “inactive”.
In the case of `CCCNc1c(N)c(=O)c1=O`, the fold increase is reported as 0.92 and the outcome is reported as “inactive”.
In the case of `CCCc1ccc(C(=O)[C@@H]2[C@@H](C(C)=O)N3c4ccc(F)cc4C=C[C@@H]3[C@@]23C(=O)Nc2ccccc23)cc1`, the fold increase is reported as 1 and the outcome is reported as “inactive”.
With `Nc1c(N(CCO)C(=O)C2CCCCC2)c(=O)[nH]c(=O)n1Cc1ccccc1` the fold increase was 0.95 and the outcome was “inactive”.
In the case of `CC1CC(=O)Nc2ccccc2N1S(=O)(=O)c1cccs1` (configuration not stated), the fold increase is reported as 1.03 and the outcome is reported as “inactive”.
With `C=C1CCN([C@@H](Cc2ccccc2)C(=O)N2CCOCC2)S(=O)(=O)c2ccccc21` the fold increase was 0.89 and the outcome was “inactive”.
For `CC1CC(NC(=O)/C(C#N)=C/c2ccc[nH]2)CC(C)(C)C1` (configuration not stated), the fold increase was 0.99 and the outcome was “inactive”.
For `Cc1nn2c(NCCN(C)C)c3c(nc2c1-c1ccccc1)CCC3`, the fold increase was 0.77 and the outcome was “inactive”.
In the case of `COc1ccccc1C1=CC(=O)CCC1`, the fold increase is reported as 0.81 and the outcome is reported as “inactive”.
For `COCCCn1c(-c2cccs2)nc2nc3ccccc3nc21`, the fold increase was 0.9 and the outcome was “inactive”.
With `O=C(CCNc1n[nH]c(=O)[nH]c1=O)N/N=C\c1ccc(Br)cc1` the fold increase was 1 and the outcome was “inactive”.
For `CC1(C)CC(CNCCC(c2ccc(F)cc2)c2ccco2)CCO1` (configuration not stated), the fold increase was 0.96 and the outcome was “inactive”.
For `COc1ccc(CCn2c(NN=C3CCCC3)nc3c2c(=O)[nH]c(=O)n3C)cc1`, the fold increase was 0.93 and the outcome was “inactive”.
For `CSC1=NC2(C)CCCCC2C12C=CC(=O)C=C2` (configuration not stated), the fold increase was 0.88 and the outcome was “inactive”.
For `CCOC(=O)c1ccccc1NC(=O)c1c(N)n(C)c(=O)[nH]c1=O`, the fold increase was 0.6 and the outcome was “inactive”.
With `Cc1ccc(-c2csc(NCCc3nc4cc(Cl)c(Cl)cc4n3CCOCCO)n2)cc1` the fold increase was 0.88 and the outcome was “inactive”.
With `CN(C)S(=O)(=O)c1ccc(NC(=O)COC(=O)Cn2[nH]c(=O)c3ccccc3c2=O)cc1` the fold increase was 0.93 and the outcome was “inactive”.
With `Nc1nc(Nc2ccccc2)nc(NCCO)c1[N+](=O)[O-]` the fold increase was 0.82 and the outcome was “inactive”.
With `C=CCSc1nnc2c(n1)-c1cccc3cccc-2c13` the fold increase was 0.7 and the outcome was “inactive”.
With `O=C1N[C@H](Cc2ccccc2)C(=O)N[C@H]1Cc1cn(S(=O)(=O)c2ccccc2)c2ccccc12` the fold increase was 0.74 and the outcome was “inactive”.
In the case of `O=C(COc1ccccc1[N+](=O)[O-])N/N=C/c1ccc[nH]1`, the fold increase is reported as 1 and the outcome is reported as “inactive”.
With `Cc1ccc(N2C(=O)CC(Nc3cccc4ccccc34)C2=O)cc1` (configuration not stated) the fold increase was 0.96 and the outcome was “inactive”.
